# Test results: PubChem BioAssay (NCATS)
# Results filed as inconclusive are left out. A call without a number means that no potency is given here. The source made the active and inactive calls. Unless noted, calls follow the shape of the dose curve; as a rule, active = well fitted curve in the direction sought with a large enough effect; inconclusive = small, poorly fitted or top-dose-only effect, or another doubt; inactive = no such curve, though single readings can be large; an effect the other way counts as inactive or inconclusive.
# What was measured:
# [1] = qHTS to identify inhibitors of the type 1 interferon - major histocompatibility complex class I in skeletal muscle: primary screen against the NCATS Pharmaceutical Collection (AID 1347407);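 also: luminescence of HiBiT knocked into endogenous HLA-B as interferon-induced MHC class I level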
# Method in brief: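 Immortalized human myoblasts (C25cl48) with HiBiT knocked into endogenous HLA-B*08:01 were stimulated with 4.0 ng/ml IFN-beta and treated with compounds ([…] top 46 uM) for 24 hrs at 37 C. HiBiT lytic luminescence read.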
# [2] = target: Protein phosphatase 1D (Homo sapiens) (UniProt O15297); assay: RapidFire Mass Spectrometry qHTS Assay for Modulators of WT P53-Induced Phosphatase 1 (WIP1) (AID 1347424);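 also: amount of dephosphorylated VEPPL-S-QETFS peptide product formed by WIP1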
# Method in brief: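 10 nM WIP1 + cpd, 1 h RT; + 2 uM VEPPL-pS-QETFS, 5 min RT; stop 0.5% formic acid; labelled product standard 1 uM; RapidFire MS. Buffer 50 mM Tris pH 7.5, 30 mM MgCl2, 1 mM TCEP.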
# [3] = target: Protein phosphatase 1D (Homo sapiens) (UniProt O15297); assay: Rhodamine-PBP qHTS Assay for Modulators of WT P53-Induced Phosphatase 1 (WIP1) (AID 1347425)
# Method in brief: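 Steps: enzyme with Rh-PBP sensor and compounds, room-temperature incubation of 1 hr, baseline read, addition of VEPPL-pS-QETFS (10 uM final), kinetic fluorescence reads at 525/598 nm. Activity equals final minus baseline signal.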
# [4] = A High-Content qHTS Against Drug Library for the Identification of Small Molecules that Inhibit DYT1 Early Onset Primary Dystonia-Associated Cell Pathology (AID 1645839; calls by dose curve)
# Method in brief: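 In this high-content image screen, delE TorsinA mislocalization in inducible Flp-In 293 cells is scored as %pathology, with cell count serving as the counterscreen. Compound exposure lasts 48 h under tetracycline induction in reduced-serum medium.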
# [5] = NCATS anti-infectives library activity on HEK293 viability as a counter-qHTS vs the C. elegans viability qHTS (AID 1745854)
# Method in brief: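 HEK293 cells, 1500 per well, exposed 24 hr at 37C in 5% CO2 to compounds in a 1:5 titration, up to 41.7 uM final. Viability read as CellTiter-Glo luminescence after 10 min at room temperature.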
# [6] = tested on: NIH3T3; assay: qHTS assay to identify novel small-molecules to repurpose for Merkel cell carcinoma treatment (AID 1296009); conditions: MCC and control cell lines, CellTiter-Glo viability, 72 h; series mostly up to 9.27 µM; also: nearly all actives have a fitted effect of over 60% in size; also: potency is read from the fitted curve at half-maximal effect
# Method in brief: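 After compound transfer in DMSO, plates were kept 72 hr at 37 degree celsius. Luminescent ATP signal from CellTiter-Glo served as viability measure, normalized against DMSO and no-cell controls.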
# [7] = tested on: astro; assay: Drug repurposing screens with cells derived from glioblastoma tumor samples (AID 1345199); conditions: viability, ATP luminescence, 48 h; series mostly up to 45.9 µM; also: nearly all actives have a fitted effect of over 40% in size
# Method in brief: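 Four patient lines of CD133+ GBM neurospheres were screened at several concentrations; hits were retested in those lines plus three slower-growing GBM lines, using 48-hour treatment and ATP-based viability.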
# [8] = tested on: 3D7; assay: qHTS profiling for inhibitors of Plasmodium falciparum proliferation (AID 504749); also: nearly all actives have a fitted effect of over 60% in size; also: potency is read from the fitted curve at half-maximal effect; conditions: P. falciparum in erythrocytes, SYBR Green DNA, 72 h; series mostly up to 28.7 µM
# Method in brief: (§1)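 Three-day growth assay of blood-stage parasites in erythrocytes (0.3% parasitemia, 2.5% hematocrit) at 37 C, 5% CO2, quantified by SYBR Green DNA staining after overnight detergent lysis.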
# [9] = tested on: AS120; assay: as above; conditions: P. falciparum in erythrocytes, SYBR Green DNA, 72 h; series mostly up to 28.7 µM
# Method in brief: as §1
# [10] = tested on: CP185; assay: as above; conditions: P. falciparum in erythrocytes, SYBR Green DNA, 72 h; series mostly up to 28.7 µM
# Method in brief: as §1
# [11] = tested on: CP192; assay: as above; conditions: P. falciparum in erythrocytes, SYBR Green DNA, 72 h; series mostly up to 28.7 µM
# Method in brief: as §1
# [12] = tested on: CP194; assay: as above; conditions: P. falciparum in erythrocytes, SYBR Green DNA, 72 h; series mostly up to 28.7 µM
# Method in brief: as §1
# [13] = tested on: CP201; assay: as above; conditions: P. falciparum in erythrocytes, SYBR Green DNA, 72 h; series mostly up to 28.7 µM
# Method in brief: as §1
# [14] = tested on: CP203; assay: as above; conditions: P. falciparum in erythrocytes, SYBR Green DNA, 72 h; series mostly up to 28.7 µM
# Method in brief: as §1
# [15] = tested on: CP247; assay: as above; conditions: P. falciparum in erythrocytes, SYBR Green DNA, 72 h; series mostly up to 28.7 µM
# Method in brief: as §1
# [16] = tested on: CP286; assay: as above; conditions: P. falciparum in erythrocytes, SYBR Green DNA, 72 h; series mostly up to 28.7 µM
# Method in brief: as §1
# [17] = tested on: CP291; assay: as above; conditions: P. falciparum in erythrocytes, SYBR Green DNA, 72 h; series mostly up to 28.7 µM
# Method in brief: as §1
# [18] = tested on: DFO2036; assay: as above; conditions: P. falciparum in erythrocytes, SYBR Green DNA, 72 h; series mostly up to 28.7 µM
# Method in brief: as §1
# [19] = tested on: GB4; assay: as above; conditions: P. falciparum in erythrocytes, SYBR Green DNA, 72 h; series mostly up to 28.7 µM
# Method in brief: as §1
# [20] = tested on: PC49; assay: as above; conditions: P. falciparum in erythrocytes, SYBR Green DNA, 72 h; series mostly up to 28.7 µM
# Method in brief: as §1
# Protein phosphatase 1D (Homo sapiens), sequence (O15297 whole entry, looked up): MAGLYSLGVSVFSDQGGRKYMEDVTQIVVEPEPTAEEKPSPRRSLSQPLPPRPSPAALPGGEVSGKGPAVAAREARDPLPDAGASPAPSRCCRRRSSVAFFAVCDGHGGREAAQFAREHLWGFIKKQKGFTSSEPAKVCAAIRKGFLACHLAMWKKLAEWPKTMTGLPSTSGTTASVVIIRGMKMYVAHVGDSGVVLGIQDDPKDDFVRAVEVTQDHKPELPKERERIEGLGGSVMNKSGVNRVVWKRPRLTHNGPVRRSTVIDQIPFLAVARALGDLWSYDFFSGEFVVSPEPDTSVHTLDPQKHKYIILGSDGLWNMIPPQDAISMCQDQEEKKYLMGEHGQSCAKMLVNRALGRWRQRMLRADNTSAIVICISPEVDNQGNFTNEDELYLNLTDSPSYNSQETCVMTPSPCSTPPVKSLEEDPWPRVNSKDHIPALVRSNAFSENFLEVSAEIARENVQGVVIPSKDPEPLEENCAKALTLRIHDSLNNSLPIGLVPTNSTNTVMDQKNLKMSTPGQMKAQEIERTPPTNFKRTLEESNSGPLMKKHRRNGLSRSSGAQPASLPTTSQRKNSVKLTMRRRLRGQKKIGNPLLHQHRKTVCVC
smiles,measurement,setting,value
CCN(CC)c1ccc(C(=C2C=CC(=[N+](CC)CC)C=C2)c2cc(S(=O)(=O)O)ccc2S(=O)(=O)[O-])cc1,outcome,[1],inactive
same,outcome,[2],inactive
same,outcome,[3],inactive
same,outcome,[4],inactive
CCOC(=O)c1cccc(CNc2ccc(N(C)C(=O)Nc3ccccc3)cc2)c1,outcome,[5],inactive
C=C1[C@@H](C2=CC(=O)OC2)CC[C@@]2(O)[C@@H]1CC1[C@H]2CC[C@@H]2C[C@@H](O[C@H]3O[C@@H](C)[C@@H](O[C@@H]4O[C@H](CO[C@@H]5O[C@H](CO)[C@@H](O)[C@H](O)[C@H]5O)[C@@H](O)[C@H](O)[C@H]4O)[C@H](OC)[C@H]3O)CC[C@]12C (stereo not given in full),Potency,[6],inactive
CCNC(=O)[C@@H]1CCCN1C(=O)[C@H](CCCN=C(N)N)NC(=O)[C@H](CC(C)C)NC(=O)[C@@H](CC(C)C)NC(=O)[C@H](Cc1ccc(O)cc1)NC(=O)[C@H](CO)NC(=O)[C@H](Cc1c[nH]c2ccccc12)NC(=O)[C@H](Cc1cnc[nH]1)NC(=O)[C@@H]1CCC(=O)N1,Potency,[7],inactive
O=C(CC1NCCC[C@H]1O)Cn1cnc2cc(Br)c(Cl)cc2c1=O (stereo not given in full),Potency,[8],1000 nM (active)
same,Potency,[9],2000 nM (active)
same,Potency,[10],2820 nM (active)
same,Potency,[11],3380 nM (active)
same,Potency,[12],4780 nM (active)
same,Potency,[13],3380 nM (active)
same,Potency,[14],3380 nM (active)
same,Potency,[15],2240 nM (active)
same,Potency,[16],2000 nM (active)
same,Potency,[17],2690 nM (active)
same,Potency,[18],2820 nM (active)
same,Potency,[19],1900 nM (active)
same,Potency,[20],1780 nM (active)
O=C(c1ccc(F)c(F)c1Nc1ccc(I)cc1F)N1CC(O)([C@@H]2CCCCN2)C1,Potency,[6],9200 nM (active)
CS(=O)(=O)c1ccc(-c2cn3ccccc3n2)cc1,outcome,[1],inactive
same,outcome,[2],inactive
same,outcome,[3],inactive
same,outcome,[4],inactive
N#C[C@@H]1C[C@@H]2C[C@@H]2N1C(=O)[C@@H](N)C12CC3CC(CC(O)(C3)C1)C2,outcome,[5],inactive
CCCCC(=O)N(Cc1ccc(-c2ccccc2-c2nn[nH]n2)cc1)C(C(=O)O)C(C)C (stereo not given),Potency,[8],inactive
same,Potency,[9],inactive
same,Potency,[10],inactive
same,Potency,[11],inactive
same,Potency,[12],inactive
same,Potency,[13],inactive
same,Potency,[14],inactive
same,Potency,[15],inactive
same,Potency,[16],inactive
same,Potency,[17],inactive
same,Potency,[18],inactive
same,Potency,[19],13500 nM (active)
same,Potency,[20],inactive
Nc1ccc(N)c([N+](=O)[O-])c1,Potency,[7],inactive
